Values joined by “and” are separate entries in the source; they are usually repeats but may differ in a detail not shown here. Equal values may be shown once. The whole screen tested about 350,000 compounds, of which about 31,000 (8.9%) were called active. Inconclusive results (about 15%) are left out. The call rests on the fitted dose curve; in most records, active means well fitted inhibition curve with a large enough effect; inconclusive means small, poorly fitted or top-dose-only effect; inactive means no such curve, though single readings can be large or run the other way. The sample as a whole holds a higher share of actives than the screen did. Some compounds were tested as several samples or in several runs, with calls that do not always agree.
biological target: Histone-lysine N-methyltransferase EHMT2 (Homo sapiens) (UniProt Q96KQ7); experiment: qHTS Assay for Inhibitors of Histone Lysine Methyltransferase G9a; settings: G9a H3K9 monomethylation, AlphaScreen, 2 h; series mostly up to 59 µM; activity, negative = inhibition: at the top concentration; further: nearly all actives have a fitted effect of over 75% in size
Outline: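 Enzyme 20 nM + cpd, 15 min RT; add b-H3K9 pep 500 nM / SAM 20 uM; 2 h RT; anti-H3K9me1 Ab 0.5 ug/mL + SA donor / anti-rabbit acceptor beads 20 ug/mL each, 10 min; AlphaScreen read.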
On the % scale 0 is the no-effect control and ±100 the full control effect; potency means the concentration at half of the fitted maximal effect.

Chain of Histone-lysine N-methyltransferase EHMT2 (Homo sapiens) (Q96KQ7 913-1193 limits assumed): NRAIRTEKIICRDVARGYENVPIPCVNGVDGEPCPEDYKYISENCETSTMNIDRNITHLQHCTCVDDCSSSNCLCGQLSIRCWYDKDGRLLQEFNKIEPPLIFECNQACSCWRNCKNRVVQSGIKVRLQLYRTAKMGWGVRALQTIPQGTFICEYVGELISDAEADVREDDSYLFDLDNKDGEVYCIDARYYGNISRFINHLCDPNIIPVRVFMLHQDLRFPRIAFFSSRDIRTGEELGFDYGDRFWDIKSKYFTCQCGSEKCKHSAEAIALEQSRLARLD

activity, negative = inhibition, inactive:
O=C(/C=C/c1ccc(N2CCOCC2)cc1)c1ccccc1 96.9% [at 102 µM]
CCCCn1c(CNC(=O)C23CC4CC(CC(C4)C2)C3)nnc1SCC(=O)Nc1ccc(C)cc1 -10.5%
S=C(NCc1ccc(Cl)cc1)NC1CCCCC1 8.97%
Cc1c(C(=O)Nc2ccccn2)oc2ccc(Br)cc12 2.88% [at 102 µM]
CC1(C)O[C@@H]2[C@H](O1)[C@@H](COS(=O)(=O)O)O[C@H]2n1ccc(=O)[nH]c1=O 2.02% [at 2.33 µM]
O=Cc1c(Nc2ccccc2Cl)nc2ccccn2c1=O 5.69% [at 0.501 µM]
CCN1C(=O)/C(=c2\s/c(=C3\Sc4ccccc4N3C)c(=O)n2C)N(C)C1=S -35.3% [at 102 µM]
O=c1c(-c2ccccc2)cnc2n1CCS2 20.8% [at 12.7 µM]
O=C(CN1CCN(c2ccccc2)CC1)Nc1ccc(F)cc1 15.6% [at 102 µM]
Cn1nnnc1SCC(=O)NNC(=O)c1ccc(Br)cc1 1.14% [at 102 µM]
CCNC(=O)c1cnn(-c2ccccc2)c1-c1ccccc1 -1.29% [at 102 µM]
COc1ccc(C(=O)CSc2nc(C)cc(C)n2)cc1[N+](=O)[O-] 14.2%
Cc1cccc(NC(=O)c2ccc(F)c(S(=O)(=O)N(C)C3CCCCC3)c2)c1 11.7%
Cc1cc(C(=O)OCC(=O)N2c3ccccc3NC(=O)C2(C)C)c(C)n1-c1ccccc1 -19.9%
COc1cccc(NC(=O)NCCN2CCCCC2)c1 11.8% [at 102 µM]
O=C(NCCC1CCCCN1S(=O)(=O)c1cccs1)C(=O)Nc1ccc(F)cc1F (stereo unspecified) -3.33% [at 0.501 µM]
COc1ccc(OC)c(-c2nc(C(N)=O)c3c(n2)n(-c2ccc4c(c2)OCO4)c(=O)n3C)c1 -0.66%
CC(NC(=O)c1cc2c(=O)n3ccccc3nc2n(C(C)C)c1=N)c1ccccc1 (stereo unspecified) 5.1%
COC(=O)C1=NN(c2ccccc2)C2C(=O)N(c3ccccc3OC)C(=O)C12 (stereo unspecified) -8.07%
COc1ccccc1-c1sc2ccccc2c1-c1ccc(Br)nc1 -0.161% [at 0.501 µM]
Cc1ccccc1N1CC(C(=O)Nc2ccc3c(c2)OCO3)CC1=O (stereo unspecified) 9.33% [at 102 µM]
Cc1ccc(N2C(=O)C3CC3C2=O)cc1 (stereo unspecified) 11.1% [at 102 µM]
COc1cccc2cc(C(N)=O)/c(=N\NC(=O)c3ccccc3)oc12 -3.82% [at 102 µM]
Cc1cccc(OCCSc2nc3ccc(NC(=O)COc4ccccc4C)cc3s2)c1 2.36%
O=C(COC(=O)c1ccccn1)NNC(=O)c1ccc([N+](=O)[O-])cc1 6.96% [at 102 µM]
Cc1csc(NC(=O)CSc2ccc(-c3ccc(F)cc3)nn2)n1 -4.33% [at 102 µM]
C[C@@H]1O[C@@H](OC[C@H]2O[C@@H](Oc3c(-c4ccc(O)cc4)oc4cc(O)cc(O)c4c3=O)[C@H](O)[C@@H](O)[C@@H]2O)[C@H](O)[C@H](O)[C@H]1O 4.77% [at 12.7 µM]
CCCCNC(=O)N(O)C1N(/N=C/c2ccccc2O)C(=S)SC1(C)C (stereo unspecified) 17.2% [at 102 µM]
CCOCCn1[nH]c2ccccc2c1=O -9.31% [at 2.33 µM]
CCOc1ccc(S(=O)(=O)N2CCC(C(=O)NCC(=O)Nc3cccc(Cl)c3C)CC2)cc1 15.9%
COCc1nnc(NC(=O)CS(=O)(=O)Cc2ccccc2)s1 -27% [at 12.7 µM]
O=c1c2ccccc2ncn1/N=C/c1ccccc1 8.52% [at 102 µM]
CC(C)c1ccc(C(=O)NCCCc2ccccc2)cc1 68.5%
O=C(CCn1ccc2cc(S(=O)(=O)N3CCCC3)ccc21)NCc1cccc(Cl)c1 -5.24%
Cc1ccc(-c2cnc(C3CC3)o2)cc1S(=O)(=O)Nc1cccc(C)c1C -9.84% [at 12.7 µM]
CCN(CC)CCNc1ncnc2c1cnn2-c1cc(Cl)ccc1C -26.5%
Cc1cc(C)cc(N)c1 2.02% [at 0.501 µM]
CC(C)Nc1nnc(SC(C)C(=O)N(C)C2CCCCC2)s1 (stereo unspecified) 7.92% [at 0.501 µM]
O=S(=O)(c1ccc(Br)c2ccccc12)N1CCOCC1 24.5% [at 0.501 µM]
O=C(Nc1cccc(C(=O)NC2CC2)c1)c1ccc(F)c(S(=O)(=O)N2CCOCC2)c1 11.8% [at 0.501 µM]
Cc1cc(NC(=O)CSC2=NS(=O)(=O)c3cc(Cl)ccc3N2)no1 2.09% [at 102 µM]
Cc1ccc2cccc(NC(=O)C(C)Oc3ccc(C)c(C)c3)c2n1 (stereo unspecified) 0.0636%
COc1ccc(F)cc1C(=O)COC(=O)c1n[nH]c(=O)c2ccccc12 0.826%
CCOc1ccc(C(=O)c2cn(Cc3ccccc3OC)c3ccc(F)cc3c2=O)cc1 -24.1%
COc1ccccc1C(CNC(=O)c1ccc(C)c(S(=O)(=O)N2CCCCC2)c1)N(C)C (stereo unspecified) 24.7% [at 12.7 µM]
COc1ccc(CC(=O)NCCc2sc3nc(-c4ccc(OC)cc4)nn3c2C)cc1 7.66%
CN(C(=O)COC(=O)CCCc1c[nH]c2ccccc12)c1c(N)n(Cc2ccccc2)c(=O)[nH]c1=O 16.6%
COc1ccc(C(=O)NC2=NCCS2)c(OC)c1 5.43% [at 12.7 µM]
CC(=O)c1cccc(NC(=O)C2COc3ccccc3O2)c1 (stereo unspecified) 19.1% [at 102 µM]
Cc1ccc(CNC(=O)c2cccc3c2C(=O)c2ccc(N4CCC(C)CC4)cc2S3(=O)=O)cc1 6.64% [at 0.501 µM]
COc1ccccc1N1CCN(S(=O)(=O)CCNC(=O)COc2ccc(F)cc2)CC1 5.42%
CCNC(=O)c1cc2n(n1)CCCN(Cc1ccc(C)cc1)C2=O -1.49% [at 12.7 µM]
COc1ccc(C(CNC(=O)c2ccc(S(=O)(=O)Nc3ccccc3C)cc2)N2CCOCC2)cc1 (stereo unspecified) 19% [at 2.33 µM]
COc1ccccc1CN1CCNC(=O)C1CC(=O)N(C)CC1CCOCC1 (stereo unspecified) 13.6% [at 0.0925 µM]
COC(=O)c1ccc(C(=O)NC2CC(C)(C)Cc3c2cnn3-c2ccc(F)cc2)nc1 (stereo unspecified) 33.1% [at 102 µM]
CCOc1ccc(-c2noc(CCC(=O)NC3CCCC3)n2)cc1OC 20.6% [at 102 µM]
COc1ccc(N2C(=O)CNC2=S)cc1 -12.5%
Cc1ccc(-n2nc(CO)c(C(=O)NCCc3ccccc3)n2)cc1 7.14%
CC(C)c1ccc(NC(=O)COC(=O)c2ccc(CN3CCCC3=O)cc2)cc1 -8.03% [at 12.7 µM]
CCC(=O)N1CCc2cc(Br)cc(S(=O)(=O)CCC(=O)NCc3ccccc3OC)c21 -8.43%
O=C(CSc1ccccc1)Nc1ccc(C(=O)Nc2cccc(O)c2)cc1 15.3% [at 102 µM]
O=C(Nc1ncc([N+](=O)[O-])s1)C1COc2ccccc2O1 (stereo unspecified) -2.98% [at 12.7 µM]
CCN(CC)CCCNC(=O)c1cc(-c2cccc(Cl)c2)on1 -3.23% [at 102 µM]
CN(CC(=O)NC1CCN(Cc2ccccc2)CC1)S(=O)(=O)c1ccc(Cl)s1 -1.26% [at 2.33 µM]
O=C(OCC(=O)N1CCN(C(=O)c2ccco2)CC1)c1ccc(Cl)c(Cl)c1 16.1% [at 12.7 µM]
CCn1c(-c2ccncc2)n[nH]c1=S -114% [at 102 µM]
CCC(=O)Nc1ccc2nc(SCC(=O)N3CCc4ccccc43)sc2c1 5.3%
CCOc1ccc(N2C(=O)CSC2=NC#N)cc1 -16.5% [at 12.7 µM]
COC(=O)c1ccccc1NC(=O)c1ccc2c(=O)n3c(nc2c1)CCCCC3 6.89%
CSc1ccccc1-c1nnc(NC(=O)c2ccc3c(c2)OCCO3)o1 64.6%
Cc1cccc(NC(=S)NCCc2ccc(F)cc2)c1C 8.37%
CC1=C(C(=O)OCc2ccc(C)cc2)C(c2ccccc2Cl)CC(=O)N1 (stereo unspecified) -30.3%
Cn1c(=O)c2c(nc(SCC(=O)Nc3ccc(F)cc3)n2Cc2ccc(Cl)cc2)n(C)c1=O 10.3%
COc1cccc(N2CC(C(=O)Nc3c(C)cccc3C)CC2=O)c1 (stereo unspecified) 5.2%
Cn1c(N)c(C(=O)COC(=O)COc2ccc(Cl)cc2)c(=O)n(C)c1=O 17.9% [at 12.7 µM]
CCCn1c(=O)c2[nH]c(-c3ccc(OCC(=O)NCCN)cc3)nc2n(CCC)c1=O 32.3% [at 12.7 µM]

Potency, active:
O=[N+]([O-])c1ccc(N2CCN(c3ccc(O)cc3)CC2)c(Cl)c1 3.16 µM
CC1CN(c2cc(=O)n(-c3cccc(Br)c3)c(=O)[nH]2)CC(C)O1 (stereo unspecified) 44.7 µM
Cc1nn(-c2ccccc2)c2c1C(c1ccc(F)cc1)C(C#N)=C(N)O2 (stereo unspecified) 50.1 µM
CC(=O)c1cccc(NC(=S)N2CCN(S(C)(=O)=O)CC2)c1 44.7 µM
COc1cccc(-n2cc3c(c2-c2ccccc2)c(=O)n(C)c(=O)n3C)c1 25.1 µM
COCc1ccc(C(=O)N2CCc3c([nH]c4ccccc34)C2c2ccccn2)s1 (stereo unspecified) 31.6 µM
COc1cc(Cl)ccc1OCc1cc(C(=O)N(C)CCc2c(C)n[nH]c2C)no1 39.8 µM
CC(C)c1ccc(C2CC(=O)N3CN(C4CCCCC4)CSC3=C2C#N)cc1 (stereo unspecified) 2.24 µM
O=C(CSc1ccc(-c2ccco2)nn1)Nc1cccc(F)c1 15.8 µM
CCCC1CCC(=NNC(=S)NCCc2ccccc2)CC1 (stereo unspecified) 14.1 µM
CCCC(=O)N=c1sc2cccc(F)c2n1C 44.7 µM
Cc1nc2sc(C(c3ccco3)N3CCOCC3)c(O)n2n1 (stereo unspecified) 11.2 µM
Cc1cc(C#N)c(SCC(N)=O)nc1-c1ccc(F)cc1 12.6 µM
CCCCSc1nnc(-c2ccc(NC(=O)CC)cc2)n1C 50.1 µM
CCCCN(CC(=O)Nc1cccc(S(=O)(=O)N2CCCC2)c1)Cc1nc2ccccc2c(=O)[nH]1 7.94 µM
CCOC(=O)c1c(NC(=S)NC)sc2c1CCCC2 11.2 µM
Cc1nn(C(=O)c2ccoc2C)c(N)c1-c1ccccc1 31.6 µM
CCCn1c(=O)c2[nH]c(-c3ccc(OCC(=O)NCCN)cc3)nc2n(CCC)c1=O 14.1 µM

Potency, inactive and 22.4 µM (active):
O=C(c1ccc2c(c1)N(Cc1ccc(F)cc1)C(=O)c1ccccc1S2(=O)=O)N1CCN(c2ccccn2)CC1

Potency, inactive:
CCOc1ccccc1NC(=S)N1CCN(c2cccc(C)c2C)CC1

Reference: PubChem BioAssay AID504332 (National Center for Advancing Translational Sciences (NCATS), 2011)
